Measurements reported in the supplement of paper PMC11732987, “Enantioselective OTUD7B fragment discovery through chemoproteomics screening and high-throughput optimisation” (Communications Chemistry, 2025).

Columns and labels:
Assay in all cases: log2 ratio of Biotin-Ahx-Ub-VS probe labelling (fragment/DMSO); higher = less target engagement (more negative = stronger competition), active = hit call of the paper (q ≤ 0.05, log2 ratio ≤ -1)
Details in all cases: compound concentration: 200 uM; treatment time: 3 h
USP34 = USP34 (UniProt Q70CQ2)
Procedure, shortened: (§1)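 Triplicate samples of HEK293T lysate, 495 µg each, received fragment at 200 µM or vehicle for 3 h, followed by Biotin-Ahx-Ub-VS (0.5 µM final) for 1 h. After NeutrAvidin enrichment of labelled DUBs and LysC/trypsin digestion, peptides were run by diaPASEF LC-MS/MS. The values are average log2 fragment/vehicle ratios from global-median-normalised Spectronaut label-free quantities, tested by unpaired t-test on proteins having ≥2 unique peptides.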

USP36 = target: T1, USP36 (UniProt Q9P275)
T1 sequence (whole entry): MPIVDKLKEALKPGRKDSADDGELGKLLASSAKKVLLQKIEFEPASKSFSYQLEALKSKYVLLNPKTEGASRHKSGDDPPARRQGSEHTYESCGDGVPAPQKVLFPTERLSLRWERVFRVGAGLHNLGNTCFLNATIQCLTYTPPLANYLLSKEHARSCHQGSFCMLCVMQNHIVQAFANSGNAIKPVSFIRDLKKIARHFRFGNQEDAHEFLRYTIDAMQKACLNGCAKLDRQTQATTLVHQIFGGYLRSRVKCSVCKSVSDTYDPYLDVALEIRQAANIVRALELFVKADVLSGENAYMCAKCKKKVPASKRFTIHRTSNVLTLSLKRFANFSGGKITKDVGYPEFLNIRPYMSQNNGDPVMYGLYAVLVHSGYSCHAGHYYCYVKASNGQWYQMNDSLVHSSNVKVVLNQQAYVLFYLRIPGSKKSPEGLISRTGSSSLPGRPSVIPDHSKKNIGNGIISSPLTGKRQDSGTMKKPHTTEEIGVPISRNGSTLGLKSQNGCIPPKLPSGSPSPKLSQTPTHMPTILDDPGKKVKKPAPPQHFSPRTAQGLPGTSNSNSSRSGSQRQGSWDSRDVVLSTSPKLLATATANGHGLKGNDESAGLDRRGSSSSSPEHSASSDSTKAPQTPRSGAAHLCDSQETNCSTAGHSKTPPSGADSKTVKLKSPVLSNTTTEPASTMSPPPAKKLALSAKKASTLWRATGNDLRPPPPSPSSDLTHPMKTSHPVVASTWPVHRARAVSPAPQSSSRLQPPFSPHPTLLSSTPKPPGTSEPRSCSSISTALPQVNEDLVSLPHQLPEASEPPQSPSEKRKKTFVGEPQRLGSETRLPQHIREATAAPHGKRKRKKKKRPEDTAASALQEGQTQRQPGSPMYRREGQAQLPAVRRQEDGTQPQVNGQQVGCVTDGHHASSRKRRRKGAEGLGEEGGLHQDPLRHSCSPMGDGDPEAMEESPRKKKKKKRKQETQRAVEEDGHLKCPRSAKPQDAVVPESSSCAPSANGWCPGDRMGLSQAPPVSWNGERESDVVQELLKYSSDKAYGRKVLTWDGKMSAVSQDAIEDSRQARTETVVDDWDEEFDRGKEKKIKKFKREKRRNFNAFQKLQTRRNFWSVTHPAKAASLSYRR
Procedure, shortened: as §1

USP38 = target: T2, USP38 (UniProt Q8NB14)
T2 sequence (whole entry): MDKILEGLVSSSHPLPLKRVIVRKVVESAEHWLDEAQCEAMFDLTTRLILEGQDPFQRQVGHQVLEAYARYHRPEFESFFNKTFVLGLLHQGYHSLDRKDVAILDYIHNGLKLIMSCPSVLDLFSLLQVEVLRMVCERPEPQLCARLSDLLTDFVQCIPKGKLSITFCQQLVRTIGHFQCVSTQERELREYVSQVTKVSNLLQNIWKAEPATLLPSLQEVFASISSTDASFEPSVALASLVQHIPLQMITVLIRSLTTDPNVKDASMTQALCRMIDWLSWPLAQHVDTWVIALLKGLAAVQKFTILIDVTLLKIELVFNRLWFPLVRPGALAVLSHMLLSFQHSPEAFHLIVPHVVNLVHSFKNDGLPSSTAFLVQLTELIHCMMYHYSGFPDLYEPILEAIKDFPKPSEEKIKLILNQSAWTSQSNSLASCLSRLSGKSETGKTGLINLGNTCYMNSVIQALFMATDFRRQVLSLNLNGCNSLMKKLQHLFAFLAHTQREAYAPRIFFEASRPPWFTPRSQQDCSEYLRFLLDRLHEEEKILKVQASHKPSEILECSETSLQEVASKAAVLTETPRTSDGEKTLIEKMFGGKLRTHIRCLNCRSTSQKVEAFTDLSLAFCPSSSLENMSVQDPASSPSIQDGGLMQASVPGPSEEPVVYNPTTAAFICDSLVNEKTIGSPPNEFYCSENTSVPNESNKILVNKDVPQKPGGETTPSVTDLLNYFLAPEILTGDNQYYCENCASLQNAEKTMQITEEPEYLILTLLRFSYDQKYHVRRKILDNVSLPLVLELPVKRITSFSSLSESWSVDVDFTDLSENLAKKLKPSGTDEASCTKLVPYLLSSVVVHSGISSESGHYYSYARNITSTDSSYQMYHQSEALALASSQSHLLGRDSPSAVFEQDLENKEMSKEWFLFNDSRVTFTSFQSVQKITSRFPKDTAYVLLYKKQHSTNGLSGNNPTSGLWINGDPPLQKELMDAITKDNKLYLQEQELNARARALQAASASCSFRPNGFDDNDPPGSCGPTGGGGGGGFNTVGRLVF
Procedure, shortened: as §1

USP39 = target: T3, USP39 (UniProt Q53GS9)
T3 sequence (whole entry): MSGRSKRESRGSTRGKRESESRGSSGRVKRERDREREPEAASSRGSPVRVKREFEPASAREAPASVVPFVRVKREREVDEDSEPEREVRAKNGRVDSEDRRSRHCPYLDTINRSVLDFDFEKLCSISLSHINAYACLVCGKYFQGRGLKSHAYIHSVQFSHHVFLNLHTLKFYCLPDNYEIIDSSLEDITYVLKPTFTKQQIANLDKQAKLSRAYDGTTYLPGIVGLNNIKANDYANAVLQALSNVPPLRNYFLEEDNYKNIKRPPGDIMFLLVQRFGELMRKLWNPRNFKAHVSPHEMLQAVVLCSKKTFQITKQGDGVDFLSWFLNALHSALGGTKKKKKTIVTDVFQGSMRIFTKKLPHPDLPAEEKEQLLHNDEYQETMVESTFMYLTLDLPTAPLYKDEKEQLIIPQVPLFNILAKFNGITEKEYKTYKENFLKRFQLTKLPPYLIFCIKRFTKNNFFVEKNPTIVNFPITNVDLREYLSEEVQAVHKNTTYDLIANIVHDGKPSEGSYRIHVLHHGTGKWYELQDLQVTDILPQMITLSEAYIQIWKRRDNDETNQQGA
Procedure, shortened: as §1

USP4 = target: T4, USP4 (UniProt Q13107)
T4 sequence (whole entry): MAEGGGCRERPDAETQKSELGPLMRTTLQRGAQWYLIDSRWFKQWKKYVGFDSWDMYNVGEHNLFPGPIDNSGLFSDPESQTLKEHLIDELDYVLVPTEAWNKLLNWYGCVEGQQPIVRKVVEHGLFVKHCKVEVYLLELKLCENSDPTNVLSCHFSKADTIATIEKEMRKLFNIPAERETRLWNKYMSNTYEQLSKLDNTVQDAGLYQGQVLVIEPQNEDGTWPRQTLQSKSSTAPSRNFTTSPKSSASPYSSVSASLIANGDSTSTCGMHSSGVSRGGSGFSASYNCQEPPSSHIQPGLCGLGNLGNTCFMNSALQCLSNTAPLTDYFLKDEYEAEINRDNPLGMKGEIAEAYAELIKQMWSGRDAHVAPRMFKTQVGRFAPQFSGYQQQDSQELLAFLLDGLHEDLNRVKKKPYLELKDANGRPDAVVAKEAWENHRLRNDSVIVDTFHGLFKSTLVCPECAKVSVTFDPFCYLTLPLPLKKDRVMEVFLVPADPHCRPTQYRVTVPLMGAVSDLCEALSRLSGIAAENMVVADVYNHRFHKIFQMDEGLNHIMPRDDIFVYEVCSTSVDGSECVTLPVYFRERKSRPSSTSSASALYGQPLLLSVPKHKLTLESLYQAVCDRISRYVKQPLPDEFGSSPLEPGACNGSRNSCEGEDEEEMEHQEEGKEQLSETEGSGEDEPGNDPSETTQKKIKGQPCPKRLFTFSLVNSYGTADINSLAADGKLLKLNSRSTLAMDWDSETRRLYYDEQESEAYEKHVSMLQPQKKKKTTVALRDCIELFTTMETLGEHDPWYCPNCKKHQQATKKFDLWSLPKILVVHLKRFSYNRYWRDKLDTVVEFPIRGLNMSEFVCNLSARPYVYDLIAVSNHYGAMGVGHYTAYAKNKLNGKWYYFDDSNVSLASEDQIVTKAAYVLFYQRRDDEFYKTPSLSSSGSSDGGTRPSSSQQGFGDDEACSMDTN
Procedure, shortened: as §1

Measured: log2 ratio of Biotin-Ahx-Ub-VS probe labelling

Chain of USP34 (Q70CQ2 whole entry, the tested form may be a part): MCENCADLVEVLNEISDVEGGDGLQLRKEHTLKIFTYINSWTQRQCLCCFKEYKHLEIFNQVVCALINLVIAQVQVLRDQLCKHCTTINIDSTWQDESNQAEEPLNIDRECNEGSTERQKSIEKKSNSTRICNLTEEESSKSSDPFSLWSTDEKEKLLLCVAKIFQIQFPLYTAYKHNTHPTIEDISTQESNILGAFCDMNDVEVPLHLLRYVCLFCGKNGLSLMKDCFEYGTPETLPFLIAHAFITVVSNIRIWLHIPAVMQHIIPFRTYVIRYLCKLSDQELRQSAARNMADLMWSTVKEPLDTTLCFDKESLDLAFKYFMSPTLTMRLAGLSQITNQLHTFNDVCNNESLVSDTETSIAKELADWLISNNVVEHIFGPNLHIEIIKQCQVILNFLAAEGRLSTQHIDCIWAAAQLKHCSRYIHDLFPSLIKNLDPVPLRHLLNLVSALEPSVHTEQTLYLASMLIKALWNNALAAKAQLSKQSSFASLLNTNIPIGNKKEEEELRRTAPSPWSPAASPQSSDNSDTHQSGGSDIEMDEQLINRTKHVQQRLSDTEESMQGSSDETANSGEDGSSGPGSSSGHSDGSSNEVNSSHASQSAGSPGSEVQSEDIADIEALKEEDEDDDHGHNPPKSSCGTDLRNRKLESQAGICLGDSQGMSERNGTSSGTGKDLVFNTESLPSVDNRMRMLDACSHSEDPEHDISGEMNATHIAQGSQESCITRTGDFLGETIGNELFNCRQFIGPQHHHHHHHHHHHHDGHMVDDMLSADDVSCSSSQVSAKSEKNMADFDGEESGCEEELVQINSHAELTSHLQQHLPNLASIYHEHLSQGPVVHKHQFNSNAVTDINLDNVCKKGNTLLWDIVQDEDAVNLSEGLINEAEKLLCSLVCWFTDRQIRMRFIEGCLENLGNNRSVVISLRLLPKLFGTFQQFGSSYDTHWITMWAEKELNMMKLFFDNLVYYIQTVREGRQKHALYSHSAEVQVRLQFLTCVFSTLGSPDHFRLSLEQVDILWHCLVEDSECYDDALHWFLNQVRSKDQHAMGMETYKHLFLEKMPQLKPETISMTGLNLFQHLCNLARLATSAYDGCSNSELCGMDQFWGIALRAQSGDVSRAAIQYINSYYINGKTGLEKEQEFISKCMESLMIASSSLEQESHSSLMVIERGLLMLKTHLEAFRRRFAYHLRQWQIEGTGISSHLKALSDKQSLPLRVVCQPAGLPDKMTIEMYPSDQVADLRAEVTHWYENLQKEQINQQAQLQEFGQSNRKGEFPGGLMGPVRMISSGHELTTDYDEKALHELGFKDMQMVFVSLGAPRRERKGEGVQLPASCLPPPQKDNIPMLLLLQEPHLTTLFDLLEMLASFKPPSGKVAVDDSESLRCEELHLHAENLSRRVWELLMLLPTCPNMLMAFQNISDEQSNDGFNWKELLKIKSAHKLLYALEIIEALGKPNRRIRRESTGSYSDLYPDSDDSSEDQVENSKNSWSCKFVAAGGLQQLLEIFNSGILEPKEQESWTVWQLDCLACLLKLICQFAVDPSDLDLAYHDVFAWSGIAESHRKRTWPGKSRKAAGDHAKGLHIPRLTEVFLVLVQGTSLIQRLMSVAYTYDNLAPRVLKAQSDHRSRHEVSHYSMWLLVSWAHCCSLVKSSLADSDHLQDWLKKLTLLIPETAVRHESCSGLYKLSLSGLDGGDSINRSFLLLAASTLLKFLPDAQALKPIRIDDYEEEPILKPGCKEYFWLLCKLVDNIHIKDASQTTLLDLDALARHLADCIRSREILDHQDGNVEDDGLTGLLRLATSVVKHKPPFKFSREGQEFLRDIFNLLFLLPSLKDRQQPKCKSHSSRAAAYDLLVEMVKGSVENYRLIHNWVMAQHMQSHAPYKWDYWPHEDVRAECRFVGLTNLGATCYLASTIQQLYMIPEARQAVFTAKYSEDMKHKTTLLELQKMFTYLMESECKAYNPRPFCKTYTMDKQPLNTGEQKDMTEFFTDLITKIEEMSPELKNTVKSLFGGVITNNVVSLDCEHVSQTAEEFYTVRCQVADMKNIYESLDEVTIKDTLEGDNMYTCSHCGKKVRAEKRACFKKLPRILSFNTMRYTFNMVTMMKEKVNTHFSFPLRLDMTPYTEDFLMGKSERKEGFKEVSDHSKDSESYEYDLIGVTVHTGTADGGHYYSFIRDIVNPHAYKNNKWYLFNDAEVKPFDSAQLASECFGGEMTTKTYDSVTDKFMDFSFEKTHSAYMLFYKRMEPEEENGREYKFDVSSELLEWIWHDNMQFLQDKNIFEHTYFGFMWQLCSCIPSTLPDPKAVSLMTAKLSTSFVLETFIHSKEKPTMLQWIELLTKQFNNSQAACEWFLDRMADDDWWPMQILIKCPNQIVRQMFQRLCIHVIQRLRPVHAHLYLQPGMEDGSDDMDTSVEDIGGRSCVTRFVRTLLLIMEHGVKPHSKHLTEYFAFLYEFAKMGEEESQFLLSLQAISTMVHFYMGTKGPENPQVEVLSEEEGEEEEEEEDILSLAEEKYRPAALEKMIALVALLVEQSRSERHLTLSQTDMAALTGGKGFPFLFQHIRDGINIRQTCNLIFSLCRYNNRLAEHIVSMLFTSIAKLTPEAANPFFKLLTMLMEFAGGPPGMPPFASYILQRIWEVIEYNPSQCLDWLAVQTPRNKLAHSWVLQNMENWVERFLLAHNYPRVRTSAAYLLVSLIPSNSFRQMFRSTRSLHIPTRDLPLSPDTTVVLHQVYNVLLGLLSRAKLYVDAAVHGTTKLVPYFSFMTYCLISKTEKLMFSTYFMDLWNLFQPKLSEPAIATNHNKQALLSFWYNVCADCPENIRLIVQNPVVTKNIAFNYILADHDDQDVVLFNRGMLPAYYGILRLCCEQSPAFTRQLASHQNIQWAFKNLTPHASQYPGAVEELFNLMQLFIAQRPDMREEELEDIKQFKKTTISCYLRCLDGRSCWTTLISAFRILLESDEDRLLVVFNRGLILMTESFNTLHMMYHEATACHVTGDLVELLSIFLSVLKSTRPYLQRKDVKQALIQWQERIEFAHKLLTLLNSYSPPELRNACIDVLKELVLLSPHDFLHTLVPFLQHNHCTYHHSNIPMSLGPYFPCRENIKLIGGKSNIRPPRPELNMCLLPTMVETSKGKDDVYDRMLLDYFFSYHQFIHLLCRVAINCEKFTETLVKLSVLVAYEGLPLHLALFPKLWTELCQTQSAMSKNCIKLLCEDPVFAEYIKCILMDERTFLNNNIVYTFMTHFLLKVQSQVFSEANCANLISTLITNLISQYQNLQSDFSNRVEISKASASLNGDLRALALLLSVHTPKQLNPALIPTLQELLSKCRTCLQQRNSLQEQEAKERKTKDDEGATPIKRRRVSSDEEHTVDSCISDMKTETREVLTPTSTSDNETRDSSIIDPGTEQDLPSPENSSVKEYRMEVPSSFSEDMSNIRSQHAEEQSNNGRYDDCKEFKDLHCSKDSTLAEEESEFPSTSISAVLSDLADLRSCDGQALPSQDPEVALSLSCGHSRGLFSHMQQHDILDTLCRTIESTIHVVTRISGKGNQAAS

Cc1cnc2[nH]cc(CCNC(=O)CCl)c2c1
inactive: USP34 -0.162 | USP36 -0.31 | USP38 0.0877 | USP39 0.144 | USP4 -0.338
